Source: PubChem (Sanford-Burnham Center for Chemical Genomics)
The list is not random: actives were taken first. Their share in the collection is about 31%.
CYP2C19 activ = activators of human cytochrome P450 2C19; recombinant CYP2C19, luciferin-H EGE luminescence; stronger effect = higher value; 0 = fully inhibited enzyme, 1 = untreated enzyme; 96,000 tested, under 10 active; AID 1025; activation factor at 5 µM; P33261;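 active means activation factor of at least 2 at 5 µM in the primary screen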;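 further: 0 = wells with 2.5 mM tranylcypromine and 1 = vehicle-only wells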
CYP2C9 activ = activators of human CYP2C9 | P11712 | recombinant CYP2C9, luciferin-H conversion, luminescence; stronger effect = higher value; factor 1 = untreated enzyme, 0 = blocked | activation factor at 5 µM | 96,000 compounds, 1.4% hits | AID 1024;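 active means activation factor of 2 or more for CYP2C9 at a 5 µM dose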;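 further: 0 = sulfaphenazole-blocked wells and 1 = vehicle-only wells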
CYP2C19 inhib = blocks human cytochrome P450 2C19 | P33261 | inhibition, % at 5 µM | CYP2C19 Supersomes, luciferin-H EGE luminescence, 30 min | AID 778 | 96,000 compounds, 21% hits;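 active means CYP2C19 inhibition above a set limit at 5 µM in the primary screen, cut at about 50% in these data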;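 further: plate controls were negative control wells for no effect and 2.5 mM tranylcypromine positive control for full effect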
CYP2C9 inh = blocks human cytochrome P450 2C9; 96,000 compounds, 20% hits; CYP2C9 Supersomes, luciferin-H conversion, luminescence; P11712; inhibition, % at 5 µM; AID 777;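 active means blocking of liver enzyme CYP2C9 beyond about 50% at 5 µM, limit read from the data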
PLAP activator = activates human placental alkaline phosphatase. AID 696. 96,000 compounds, 1.2% hits. activation fold at 20 µM. P05187. purified PLAP enzyme, luminescent substrate read-out; stronger effect = higher value; in the data active means activation fold above about 2
Target sequence (P05187 whole entry, looked up): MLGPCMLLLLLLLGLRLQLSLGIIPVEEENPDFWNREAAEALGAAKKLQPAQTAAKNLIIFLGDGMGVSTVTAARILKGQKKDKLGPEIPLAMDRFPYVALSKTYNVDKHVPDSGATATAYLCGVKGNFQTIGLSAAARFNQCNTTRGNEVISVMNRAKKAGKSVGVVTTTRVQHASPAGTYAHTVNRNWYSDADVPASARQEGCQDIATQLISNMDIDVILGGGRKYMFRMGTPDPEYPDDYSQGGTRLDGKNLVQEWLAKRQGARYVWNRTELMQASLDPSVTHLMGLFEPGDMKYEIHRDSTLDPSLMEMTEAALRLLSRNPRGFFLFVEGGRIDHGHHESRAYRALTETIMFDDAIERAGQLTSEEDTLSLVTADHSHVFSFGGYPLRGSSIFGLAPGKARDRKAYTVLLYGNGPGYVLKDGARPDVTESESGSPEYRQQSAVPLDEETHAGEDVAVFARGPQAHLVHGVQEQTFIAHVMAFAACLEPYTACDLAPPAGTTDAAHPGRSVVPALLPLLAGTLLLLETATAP
Active calls of the source: *.

SMILES | CYP2C19 activ | CYP2C9 activ | CYP2C19 inhib | CYP2C9 inh | PLAP activator
CCOC(=O)c1cccnc1SC(CC)C(=O)NCc1ccco1 (stereo unspecified) | 0.3 | 0.3 | 68.0* | 70.4* | 1.3
C=CCNC(=O)c1cc(=O)c2ccccc2o1 | 0.9 | 0.8 | 8.8 | 15.5 | 1.1
Cc1ccc(C(CC(=O)NCc2ccco2)c2ccccc2)c(O)c1 (stereo unspecified) | 0.4 | 0.5 | 60.8* | 45.5 | 1
COc1cc(C)c(Cl)c(C)c1S(=O)(=O)NCc1ccc2c(c1)OCO2 | 0.8 | 1.4 | 24.9 | -35.5 | 1
COc1ccccc1C(=O)N1CCN(CCc2ccccc2)CC1 | 0.4 | 0.5 | 61.1* | 48.8 | 1.4
Cn1c2ccccc2c2c(C(=O)N3CCN(c4ccccn4)CC3)cn(C3CCCC3)c(=O)c21 | 0.3 | 0.1 | 69.3* | 94.1* | 1.5
CCn1cc(C(=O)N2CCN(C(=O)c3ccco3)CC2)c2cc(OC)c(OC)cc2c1=O | 1 | 0.9 | 0.3 | 5.2 | 1.2
O=C(COc1ccccc1CNCc1ccccc1)Nc1ccccc1 | 0.1 | 0.6 | 93.4* | 44.7 | 2.6*
O=S(=O)(c1ccccc1Cl)N1CCCC1c1nc(-c2cccc(Cl)c2)no1 (stereo unspecified) | 0.7 | 0.5 | 25.9 | 48.2 | 1
Cc1ccc(C(=O)NCCSC2CCCCC2)cc1S(=O)(=O)Nc1ccccc1 | 0.7 | 0.7 | 31.6 | 27.8 | 0.9
CCC1Oc2ccccc2N(CC(=O)NCCN2CCc3ccccc3C2)C1=O (stereo unspecified) | 0.8 | 0.9 | 16.9 | 10.6 | 1.3
CCc1cc2cccc(C)c2nc1SCC(=O)N1CCN(C(=O)c2ccco2)CC1 | 0.6 | 0.4 | 41.7 | 57.2* | 1.2
Cc1ccc(NC(=O)CS(=O)(=O)c2c[nH]c3ccccc23)c(C)c1 | 0.3 | 1.4 | 74.8* | -37.7 | 0.9
Nn1c(COc2cccc(Br)c2)nnc1SCC(=O)N1CCc2ccccc2C1 | 0.5 | 1 | 52.1* | 3.9 | 1.6
CCS(=O)(=O)N1CCCC(c2nc(-c3cccc(OC)c3)no2)C1 (stereo unspecified) | 0.7 | 0.8 | 28.1 | 17.1 | 1.1
COc1ccc(C(=O)Nc2ccccc2C(=O)N/N=C/c2cccc3ccccc23)cc1 | 0.6 | 0.5 | 36.6 | 49.5 | 1
O=C(NC1CCCCC1)C(c1ccc2ncccc2c1)N(Cc1ccco1)C(=O)c1ccc2c(c1)OCCO2 (stereo unspecified) | 0.3 | 0.3 | 70.2* | 69.5* | 1.3
CCCn1c2ccccc2c2nc3ccccc3nc21 | 0.5 | 0.3 | 53.9* | 68.6* | 0.9
Cc1ccc(NC(=O)N/C=C/c2ccco2)c(C)c1 | 0.2 | 0.4 | 76.4* | 61.0* | 2.4*
CC(=O)c1cccc(NC(=O)C=C(C)C)c1 | 0.9 | 1.1 | 11.3 | -7.0 | 0.8
O=C(NCCc1ccccc1)c1ccc2c(c1)N(Cc1ccccc1)C(=O)CS2=O (stereo unspecified) | 0.5 | 0.1 | 48.2 | 86.3* | 1.2
COc1ccc(OC)c(C(c2nnnn2CCc2ccccc2)N2CCN(c3ccccc3)CC2)c1 (stereo unspecified) | 0.6 | 0.6 | 41.4 | 44.2 | 1.6
O=C(CCC1=NS(=O)(=O)c2ccccc2N1)NC1CCCCCCC1 | 0.7 | 0.8 | 26.7 | 22.3 | 1
O=C(Nc1cc(Cl)ccc1Cl)C1CC(=O)N(c2ccc(Br)cc2)C1 (stereo unspecified) | 0.8 | 0.8 | 19.2 | 21.0 | 0.8
COc1ccc2cc(C(c3nnnn3Cc3ccccc3)N3CCCCCC3)c(=O)[nH]c2c1 (stereo unspecified) | 0.3 | 0.3 | 69.5* | 70.3* | 1.5
SMILES | CYP2C19 activ | CYP2C9 activ | CYP2C19 inhib | CYP2C9 inh | PLAP activator
Cn1nnnc1SCC(=O)c1cccs1 | 0.9 | 1 | 9.0 | 4.0 | 0.9
CCc1[nH]nc2c1C(c1ccncc1)C(C#N)=C(N)O2 (stereo unspecified) | 0.4 | 0.3 | 59.1* | 69.2* | 0.9
CCOC(=O)CSc1nnc(C2CCCCC2)n1C | 1.1 | 1 | -5.5 | -2.1 | 1
Cc1cc(C)n(-c2ccc(C(=O)C(C#N)c3nc4ccccc4n3C)cc2)n1 (stereo unspecified) | 0.7 | 1 | 29.6 | -2.6 | 1.2
CCCc1ccc(OCc2ccc(C(=O)N3CCN(c4ccccn4)CC3)o2)c(OC)c1 | 0.4 | 0.4 | 56.6* | 57.3* | 1
Cc1ccc(OCC(=O)c2ccc3c(c2)CCCC3)cc1C | 1 | 1.4 | 1.5 | -39.6 | 1.1
Cc1ccc(S(=O)(=O)N2C(=O)CCC2C(=O)Nn2cnnc2)cc1 (stereo unspecified) | 1.1 | 1.2 | -10.6 | -23.0 | 0.9
Nc1cc(=O)[nH]c(SCC(=O)NCC2CCCO2)n1 (stereo unspecified) | 1.1 | 1.2 | -12.4 | -15.1 | 1.1
CC(=O)c1c(C)n([O-])c2cc(C)ccc2[n+]1=O | 1 | 0.9 | 4.3 | 13.6 | 0.9
C#CC(C)(C)NC(=O)c1ccccc1OC | 1.2 | 2.4* | -15.3 | -138.1 | 1
CN(C)c1ccc(-c2nnc(-c3ccc(S(=O)(=O)C(F)F)cc3)o2)cc1 | 0.9 | 0.8 | 5.6 | 22.1 | 0.9
CC(C)Cn1c(CN(C)Cc2ccccc2)nc2c1c(=O)n(C)c(=O)n2C | 0.9 | 0.2 | 12.5 | 81.0* | 1.3
CNC(=O)CCn1nc(-c2ccc(Cl)cc2)c2ccccc2c1=O | 0.6 | 0.8 | 44.2 | 16.3 | 1.1
CCCOc1ccccc1C1NC(=O)NC(C)=C1C(=O)OCCOC(C)C (stereo unspecified) | 0.4 | 0.5 | 55.9* | 52.8* | 1.2
O=C(COc1ccc(Br)cc1)N1CCC(c2ccccc2)C1 (stereo unspecified) | 0.1 | 0.9 | 88.1* | 14.3 | 1.3
CCN(CC)S(=O)(=O)c1ccc(Cl)c(OC)c1 | 0.1 | 2.4* | 89.2* | -139.7 | 1.3
COc1ccc(CN/C(C)=C(/C#N)C(N)=O)cc1OC | 0.9 | 0.9 | 11.5 | 6.2 | 0.9
COc1ccc(/C=N/NC(=O)c2nn(-c3ccccc3)c(=O)c3c(N)scc23)cc1 | 1 | 0.7 | 4.8 | 29.6 | 0.9
Cn1c(-c2ccc(-c3ccccc3)cc2)c[nH]c1=S | 0.1 | 0.4 | 88.7* | 64.0* | 1.1
COc1cc(COc2ccc3c(C)c(Cc4ccccc4)c(=O)oc3c2C)cc(OC)c1OC | 0.4 | 0.3 | 58.2* | 66.1* | 1.4
CCCc1cc(=O)[nH]c(SCC(=O)NC2CCCCC2)n1 | 0.6 | 0.9 | 41.8 | 12.4 | 0.8
Nn1c(SCC(=O)NCCC2=CCCCC2)nnc1C(F)(F)F | 0.5 | 0.8 | 48.8 | 23.0 | 1
CCc1nc(NCCc2ccccn2)c2nnn(Cc3ccccc3F)c2n1 | 0.3 | 0.3 | 69.0* | 67.1* | 1.4
CCN(CC)C(=O)CSc1nnc([C@@H](N)Cc2ccccc2)o1 | 0.8 | 1.1 | 21.1 | -6.4 | 1.1
COc1cccc(C(=O)N(Cc2nc(-c3cccc(C)c3)no2)C(C)C)c1OC | 0.3 | 0.2 | 74.4* | 81.8* | 1.6
